RORg inh: blocks mouse ROR gamma transcriptional activity; P51450; Drosophila S2 Gal4-RORgamma UAS-luciferase reporter, 20 h; Potency, µM (doses to about 53.6 µM), for the others: at the top dose activity change, negative = inhibition, usual class: inhibitors; hit rate 5.4% among 310,000; also: potency is read from the fitted curve at half-maximal effect; % is scaled to controls: 0 for no effect and ±100 for the full control effect; nearly all actives have a fitted effect of over 60% in size
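ROR gamma transcriptional activity was tracked as Gal4-UAS luciferase output in stably transfected Drosophila Schneider cells, with compound added 1 hr before 700 uM copper sulfate induction and a 20 hr ambient-temperature incubation.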
CtBP-E1A blk: blocks the CtBP interaction with E1A. AlphaScreen GST-E1A/His-CtBP binding, 1536-well; hits give low values. activity change, % (test concentration not listed). hit rate 0.49% among 340,000; in the data active = activity change below about -65%; inconclusive = mostly about -30% to -63%; also: % is scaled to controls: 0 for no effect and ±100 for the full control effect
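AlphaScreen with 125 nM GST-E1A and 125 nM His-CtBP (5X stocks) in Tris pH 8.0, 300 mM NaCl, BSA, Tween 20, TCEP. Compounds preincubated 2 h at 37 deg C, then glutathione donor/nickel acceptor beads added for 1 h at 37 deg C in dark.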
Gal4-VP16 FLuc: inhibits Gal4-VP16 luciferase reporter, ROR gamma counter-screen; Drosophila S2 Gal4-VP16 UAS-luciferase, luminescence, 20 h; Potency, µM (doses to about 53.6 µM), inactives show at the highest dose activity, negative = inhibition, most hits filed as inhibitors; hit rate 3.5% among 310,000; AID 2546;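 also: Gal4-VP16 expression switched on by copper sulfate through the metallothionein promoter; potency is read from the fitted curve at half-maximal effect; % is scaled to controls: 0 for no effect and ±100 for the full control effect; nearly all actives have a fitted effect of over 50% in size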
Six1-Eya2 blk: inhibitors of human Six1/Eya2 interaction. AlphaScreen GST-Six1/His-Eya2 binding, biochemical; hits give low values. activity change, % (concentration not given with the values). AID 651725. hit rate 0.56% among 360,000; in the data active = activity change below about -65%; inconclusive = mostly about -30% to -63%; also: % is scaled to controls: 0 for no effect and ±100 for the full control effect
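Compounds are tested against tagged Six1 and Eya2 proteins bridged by glutathione donor and nickel acceptor beads; after a one-hour incubation at 37 °C without light, AlphaScreen emission is recorded.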
CBFb-RUNX1 inh: blocks binding between human CBF-beta and RUNX1. Q01196+Q13951. AlphaScreen CBFb-His/RUNX1-biotin binding, biochemical. Potency, µM (titrated, usually from 59.8 µM), for the others: at the top dose activity, negative = inhibition, hits mostly inhibitors. 230,000 tested, under 10 active; also: % of control where 0% means no effect
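Read-out: AlphaScreen. Format: His-CBF-beta with biotinylated RUNX1 (30 nM each) preincubated 20 min, compound 15 min, Ni-chelate plus streptavidin beads 90 min; room temperature throughout.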
MBNL1-CUG inh: blocks human MBNL1 binding to CUG repeat RNA | Q9NR56 | TR-FRET MBNL1-His/biotin-(CUG)12 binding, 665/545 ratio | Potency, µM (titrated, usually from 57.5 µM), inactives show top-dose activity change, negative = inhibition, most hits filed as inhibitors | hit rate 0.036% among 280,000; active = well fitted inhibition curve with a large enough effect in the signal ratio, with a control signal flat, not every such curve was filed as active; inconclusive = small, poorly fitted or top-dose-only effect, or effect the other way, or a change in a side signal; inactive = no such curve, though single readings can be large or run the other way; the % refers to the signal ratio; also: potency is read from the fitted curve at half-maximal effect; % is scaled to controls: 0 for no effect and ±100 for the full control effect
Target sequence (Q9NR56 whole entry, looked up): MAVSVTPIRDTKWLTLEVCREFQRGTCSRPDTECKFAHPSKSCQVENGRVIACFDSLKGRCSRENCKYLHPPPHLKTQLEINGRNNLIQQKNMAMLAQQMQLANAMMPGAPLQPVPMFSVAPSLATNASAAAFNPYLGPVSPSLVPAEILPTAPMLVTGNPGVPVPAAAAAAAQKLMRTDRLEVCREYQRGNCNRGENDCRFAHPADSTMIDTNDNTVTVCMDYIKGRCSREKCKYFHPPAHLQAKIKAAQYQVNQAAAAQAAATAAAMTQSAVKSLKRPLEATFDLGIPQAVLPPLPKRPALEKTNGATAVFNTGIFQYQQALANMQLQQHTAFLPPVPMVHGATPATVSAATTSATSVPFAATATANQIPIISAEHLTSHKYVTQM
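Compounds (final 92 nM to 58 uM) are added to His-tagged MBNL1 and biotin-(CUG)12, then terbium anti-His antibody and streptavidin-XL665 (5 nM final). After 60 min at room temperature, the 665/545 nm ratio is read.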
An asterisk follows results filed as active; ? = inconclusive; nt = no result shown; [ ] = dose if it differs, or a comment. Only some compounds are listed: those with a hit (about 5.5% of all), similar ones and a draw of the others. Unless noted, calls follow the shape of the dose curve; as a rule, active = well fitted curve in the direction sought with a large enough effect; inconclusive = small, poorly fitted or top-dose-only effect, or another doubt; inactive = no such curve, though single readings can be large; an effect the other way counts as inactive or inconclusive.

SMILES | RORg inh | CtBP-E1A blk | Gal4-VP16 FLuc | Six1-Eya2 blk | CBFb-RUNX1 inh | MBNL1-CUG inh
COC(=O)c1sccc1NC(=S)Nc1cc(C)cc(C)c1 | 5µM* | 16 | 4.5µM* | -6 | -8% | 3%
O=C1[C@H]2[C@@H](C(=O)N1c1cccc3ccccc13)C1(C(=O)c3ccccc3C1=O)N1CCC[C@@H]21 | -80% | -4 | 20µM* | -1 | 0% | 10%
CC1CC(C)CN(C(=S)Nc2ccc(SC(F)F)cc2)C1 (configuration not stated) | 5µM* | 6 | 11µM* | -5 | 1% | 11%
O=C1OCCC1Sc1nc2ccccc2c(=O)n1-c1ccc(F)cc1 (configuration not stated) | ? | 36 | -1% | -1 | 0% | 4%
CCc1ccccc1NC(=O)CCC(=O)N1CCSc2ccccc21 | 2% | 3 | 0% | -1 | nt | -5%
OC(c1cc(-c2ccc(C(F)(F)F)cc2)nc(C(F)(F)F)c1)C1CCCCN1 (configuration not stated) | ? | nt | 22µM* | 9 | 1% | -5%
COc1cccc(-n2nnnc2S(C)(=O)=O)c1 | 3.2µM* | 6 | 5µM* | -11 | 3% | -3%
Cc1ccc(NCc2ccco2)cc1C | 3% | -9 | 10% | -11 | 4% | -7%
Cc1ccc(-c2csc3nc(SCC(=O)Nc4ccc(Cl)c(C(=O)O)c4)[nH]c(=O)c23)cc1 | 3% | nt | 8% | -70* | nt | 2%
O=C(Nc1ccc(OC(F)F)cc1)c1ncc(Cl)c(Cl)c1Cl | 5µM* | 1 | -15% | 18 | 9% | -6%
CCOc1ccc(CN2CCN(Cc3nc(C(C)C)cs3)CC2CCO)cc1 (configuration not stated) | -1% | 0 | 2% | -2 | 15% | 1%
CC(=O)c1cccc(-n2c(CCC(=O)O)ccc2-c2ccc(C)cc2)c1 | -1% | -7 | -10% | -18 | nt | -2%
CCCC(=O)NC(=S)Nc1ccccc1C(=O)OC | 16µM* | -3 | ? | 6 | -1% | -9%
COc1cc(/C=C(\C#N)c2nc3c(s2)CCCC3)ccc1O | 8.9µM* | nt | ? | nt | -7% | 28%
Cc1ccc2nc(N/N=C/c3ccccc3C#N)nc(-c3ccccc3)c2c1 | 11µM* | 11 | ? | 6 | 10% | 20%
Cc1nc2cc(Cl)ccc2n1-c1ccccc1 | 16µM* | 8 | -22% | 1 | 0% | 2%
O=C(NN1CCCCC1)NN1CCCCC1 | nt | 1 | nt | 2 | nt | nt
COCCCNC(=S)N1CCN(c2nc3ccccc3s2)CC1 | ? | -19 | 18% | 22 | 1% | -1%
O=C(NCCCc1ccccc1)Nc1ccccc1 | 30% | 4 | 4% | -1 | 7% | nt
CCN(CC)c1ccc(/C=C2\SC(=O)N(C(C)C)C2=O)o1 | 3.5µM* | -1 | 4.5µM* | 0 | 4% | -5%
CN1CCN(C(=S)NC(=O)/C=C/c2cccc3ccccc23)CC1 | 1µM* | 11 | 3.2µM* | -2 | -4% | 17%
NS(=O)(=O)c1cnccc1Nc1cccc(F)c1 | nt | -3 | nt | 9 | nt | nt
Cc1cc(=O)oc(C)c1C(=O)NCc1ccccn1 | -19% | ? | 1% | -81* | -5% | 5%
COc1ccc(NC(=O)C2CC(=O)N(c3ccccc3C)C2)c(OC)c1 (configuration not stated) | -1% | 1 | -8% | -3 | nt | 3%
CCCN1C(=O)/C(=C\c2ccncc2)SC1=Nc1ccccc1 | 35% | -3 | -6% | -10 | 0% | -16%
SMILES | RORg inh | CtBP-E1A blk | Gal4-VP16 FLuc | Six1-Eya2 blk | CBFb-RUNX1 inh | MBNL1-CUG inh
CCOc1cccc(C(=O)Nc2ccc(NC(=O)c3cc4ccccc4o3)c(OC)c2)c1 | ? | 2 | ? | 10 | nt | 1%
CN(c1ccccc1)S(=O)(=O)c1cccc(C(=O)Nc2ncn[nH]2)c1 | 8.9µM* | -29 | ? | 0 | -8% | 4%
C=CCN(CC=C)C(=O)c1ccc2nc(Cc3ccc(OC)c(OC)c3)oc2c1 | ? | 2 | 13µM* | -2 | nt | 12%
CCOC(=O)C1CCN(C(=S)Nc2cccc(C)c2)CC1 | -41% | 8 | ? | 4 | 9% | -4%
COC(=O)c1c(C)[nH]c(C(=O)OCc2ccc(F)cc2)c1C | -28% | -8 | 14% | -2 | 3% | -11%
CCc1cccc(C)c1NC(=S)NCC1CCN(c2ccc(OC)cc2)C1 (configuration not stated) | 6.3µM* | ? | 7.1µM* | ? | ? | -3%
CC(=O)N1CCC(CCCC2CCN(C(C)=O)CC2)CC1 | nt | 0 | nt | -8 | nt | nt
O=C1c2ccccc2NC(c2cccc([N+](=O)[O-])c2)N1O (configuration not stated) | ? | nt | -1% | -1 | nt | ?
S=C(NNc1cccc(Cl)c1)NC1CCCCC1 | 0.32µM* | 3 | 1.4µM* | -6 | -9% | -10%
CSCC[C@H](NC(=O)[C@H](CC(C)C)NC(=O)CNC(=O)[C@H](Cc1ccccc1)NC(=O)[C@H](Cc1ccccc1)NC(=O)[C@H](CCC(N)=O)NC(=O)[C@H](CCC(N)=O)NC(=O)[C@@H]1CCCN1C(=O)[C@H](CCCCN)NC(=O)[C@@H]1CCCN1C(=O)[C@H](CCCN=C(N)N)NC(=O)CCCCC1SCC2NC(=O)NC21)C(N)=O (some centres not stated) | 11% | nt | -5% | nt | ? | nt
CCCCCC(=O)N=Nc1c(O)[nH]c2ccc([N+](=O)[O-])cc12 | -3% | 0 | -4% | 6 | 6% | 25%
CN(C)c1ccc(/C=N\NC(=O)c2csnn2)cc1 | ? | -6 | 18µM* | -3 | 0% | ?

Source: PubChem BioAssay
